Screens from PubChem.
UBC13 polyUb = blocks human UBC13 polyubiquitin chain formation. P61088. TR-FRET. inhibition, % at 20 µM. 0.47% of 330,000 active. AID 485273; in the data active = inhibition above about 45%, passing the limit was not always enough
Target sequence (P61088 whole entry, looked up): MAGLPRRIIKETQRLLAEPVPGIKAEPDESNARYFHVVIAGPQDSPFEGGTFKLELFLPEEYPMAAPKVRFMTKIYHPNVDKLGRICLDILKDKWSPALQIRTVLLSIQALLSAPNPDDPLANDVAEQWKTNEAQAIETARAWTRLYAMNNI
GRIN3A LBD mod = NR3A (human) ligand-binding domain modulation; NR3A LBD differential scanning fluorimetry, Tm shift; 0% = protein alone, 100% = glycine-bound protein; Tm shift relative to glycine control, % at 25 µM; 2.5% of 340,000 active;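 active = melting temperature shift of at least 10% of the positive control shift, at one fixed dose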
SUMO HTRF inh = inhibitors of human SUMOylation (UBC9); AID 2006; P63279; HTRF SUMOylation assay, SAE1/SAE2 + UBC9, in vitro; inhibition, % at 35 µM; 0.36% of 290,000 active; in the data active = inhibition above about 50%, passing the limit was not always enough
HGIII-sPLA2 inh = Blocks human group III sPLA2 activity; inhibition, % at 12.2 µM; AID 743126; QFRET BODIPY PC-A2 liposome hydrolysis, fluorescence; 0.56% of 370,000 active;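 active = inhibition above mean plus 3 SD of compounds lying within the high and low control bounds, cut at about 19% in these data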
Target sequence (Q9NZ20 whole entry, looked up): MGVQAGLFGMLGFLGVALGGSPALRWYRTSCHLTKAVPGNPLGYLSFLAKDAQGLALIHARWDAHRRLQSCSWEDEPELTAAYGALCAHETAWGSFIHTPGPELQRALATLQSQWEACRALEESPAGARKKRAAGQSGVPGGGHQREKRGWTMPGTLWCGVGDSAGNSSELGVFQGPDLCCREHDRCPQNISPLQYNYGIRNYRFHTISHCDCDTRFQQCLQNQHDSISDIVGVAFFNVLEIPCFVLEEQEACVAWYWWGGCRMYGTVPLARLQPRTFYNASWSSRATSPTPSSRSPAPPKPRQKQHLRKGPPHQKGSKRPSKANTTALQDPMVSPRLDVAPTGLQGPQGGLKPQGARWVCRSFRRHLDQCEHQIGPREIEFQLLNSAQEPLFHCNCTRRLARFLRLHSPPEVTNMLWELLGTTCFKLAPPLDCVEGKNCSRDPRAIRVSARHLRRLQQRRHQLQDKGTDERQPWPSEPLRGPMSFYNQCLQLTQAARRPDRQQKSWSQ
Each line names hits and unclear results; the compound was inactive in the other large screens. An excerpt weighted towards active compounds, which were near 3.3% of everything screened.

Cc1ccc(S(=O)(=O)Oc2ccc(/C=C(/NC(=O)c3ccccc3)C(=O)O)cc2)cc1	GRIN3A LBD mod 11
CCOc1ccc(/C=C/C(=O)Nc2cccc(C(C)=O)c2)cc1	GRIN3A LBD mod 29
CCCCNC(=O)C1(C(=O)C2CC2)CC(c2ccccc2C(F)(F)F)=NO1 (configuration not stated)	none (no result: UBC13 polyUb, GRIN3A LBD mod, SUMO HTRF inh)
CC(C)(C)N1Cc2nnn(Cc3ccccc3)c2-c2cc(N3CCCCC3)ccc2S1(=O)=O	none (no result: UBC13 polyUb, GRIN3A LBD mod, SUMO HTRF inh)
NC(=O)c1ccc(NC(=O)Nc2ccc3c(c2)OCO3)cc1	GRIN3A LBD mod 13
CC(C)(O)CC[C@@H](O)[C@](C)(O)C1CC[C@@]2(O)C3=CC(=O)[C@@H]4C[C@@H](O)[C@@H](O)C[C@]4(C)C3CC[C@]12C (some centres not stated)	GRIN3A LBD mod 10.1 (no result: SUMO HTRF inh)
CCN1CCc2c(C#N)c(N3CCOCC3)nc(N3CCOCC3)c2C1	GRIN3A LBD mod 27
COC(=O)c1ccccc1NC(=O)c1ccc(-c2ccc(Br)cc2)o1	none
Clc1ccc(CN2CCN(N=Cc3cccc(OCc4ccccc4)c3)CC2)cc1	none (no result: UBC13 polyUb, GRIN3A LBD mod, SUMO HTRF inh)
Oc1ccccc1-c1n[nH]c(=S)n1Cc1ccccc1	none
CC1CCN(c2ccc(C(=O)O)cc2NS(=O)(=O)c2ccc(Cl)s2)CC1	none (no result: UBC13 polyUb, GRIN3A LBD mod, SUMO HTRF inh)
COc1ccc(NCC(O)Cn2cnc3c2c(=O)n(C)c(=O)n3C)cc1 (configuration not stated)	none
CCCNC(=S)Nc1cccc(C(F)(F)F)c1	none
O=C(Nc1ccc(F)cc1)Nc1cc(OCC(F)(F)F)cc(OCC(F)(F)F)c1	GRIN3A LBD mod 27
CCOC(=O)C(/C(C)=N/NC(=O)C1CC1c1ccccc1)C(C)C (configuration not stated)	GRIN3A LBD mod 15.9
COC(=O)COc1cccc(NS(=O)(=O)c2ccc(NC(C)=O)cc2)c1	GRIN3A LBD mod 14
O=C(NCCc1nc2ccccc2[nH]1)c1ccc(Br)o1	none
CC(/C=C1\SC(=O)N(CC(=O)Nc2cccc(O)c2)C1=O)=C\c1ccccc1	GRIN3A LBD mod 18.5
O=S1(=O)N=C(Nc2ccc(O)cc2)c2ccccc21	GRIN3A LBD mod 19
CCCn1c(/N=C/c2c[nH]c3ccccc23)nc2ccccc21	none
COc1ccc(C(=O)/C=C/Nc2cccc(O)c2)cc1	GRIN3A LBD mod 19
O=C(Nc1cccc(NC(=O)c2ccc(-c3ccc(Br)cc3)o2)c1)c1ccco1	GRIN3A LBD mod 31
COC(=O)[C@]12C[C@H](CC(=O)N3CCCCC3)C(=O)N(Cc3cccc4ccccc34)C1=C[C@H](COCc1ccccc1)O[C@@H]2C	none (no result: UBC13 polyUb, GRIN3A LBD mod, SUMO HTRF inh)
O=C(CSc1nnc(-c2cccnc2)n1C1CCCCC1)NC1CCCCCC1	none (no result: UBC13 polyUb, GRIN3A LBD mod, SUMO HTRF inh)
N/C(=N\C(=O)OCc1ccccc1)N(Cc1ccccc1)C(C#CC1=CCCCC1)Cc1ccccc1 (configuration not stated)	none (no result: UBC13 polyUb, GRIN3A LBD mod, SUMO HTRF inh)
C=CCOC(=O)N[C@H](c1cccc(OC)c1)[C@H](C)/C=C/CC(=O)OC	none (no result: UBC13 polyUb, GRIN3A LBD mod, SUMO HTRF inh)
Cc1ccc(NC(=O)Cn2nnc(-c3ccccc3F)n2)cc1C	none (no result: UBC13 polyUb, GRIN3A LBD mod, SUMO HTRF inh)
O=C(Nc1cccc(Cl)c1)Nc1nnc(CC2=CCCCC2)s1	GRIN3A LBD mod 29
COc1ccccc1Nc1nc(C)c(C(=O)Nc2ccccc2)s1	GRIN3A LBD mod 24.7
Cc1cc(C)cc(C(=O)OCCCN(C)C2CN(Cc3cn(Cc4ccccc4Cl)nn3)S(=O)(=O)C2)c1 (configuration not stated)	none (no result: UBC13 polyUb, GRIN3A LBD mod, SUMO HTRF inh)
N/C(=N\OC(=O)c1cccc2ccccc12)c1ccc(Br)cc1	GRIN3A LBD mod 26
C/C(CCC(=O)O)=N/Nc1ccc([N+](=O)[O-])cc1[N+](=O)[O-]	none
COCCNC(=S)N(C)[C@H]1C[C@H]2c3[nH]c4c(-c5cccc(C)c5)cccc4c3CCN2C[C@H]1[C@H](C)O	none (no result: UBC13 polyUb, GRIN3A LBD mod, SUMO HTRF inh)
CC(C)NS(=O)(=O)c1ccc(OCC(=O)NCc2ccccc2)cc1	GRIN3A LBD mod 10.9
CC(C)(C)C(=O)Nc1ccc(C(=O)N/N=C/c2ccccc2OC(=O)c2ccccc2)cc1	none
COc1ccc(-c2ccc(NC(=O)c3ccco3)cc2)nn1	none (no result: GRIN3A LBD mod, SUMO HTRF inh)
COc1ccc(CCNC(=O)c2ccc3c(c2)ncn3C2CCCCC2)cc1	none (no result: UBC13 polyUb, GRIN3A LBD mod, SUMO HTRF inh)
COC(=O)C1=CO[C@@H](O[C@@H]2O[C@H](CO)[C@@H](O)[C@H](O)[C@H]2O)C2C(CO)=CCC12 (some centres not stated)	none (no result: SUMO HTRF inh)
CCC(C(=O)OCC(=O)Nc1ccc(SC(F)F)cc1)c1ccccc1 (configuration not stated)	GRIN3A LBD mod 12 (no result: UBC13 polyUb)
NC(=O)C1=CN([C@@H]2O[C@H](COP(=O)(O)OP(=O)(O)OC[C@H]3O[C@@H](n4cnc5c(N)ncnc54)[C@H](O)[C@@H]3O)[C@@H](O)[C@H]2O)C=CC1	none (no result: UBC13 polyUb, GRIN3A LBD mod, SUMO HTRF inh)
O=C(Nc1ccc2[nH]c(=S)sc2c1)c1ccccc1	GRIN3A LBD mod 21
CCOc1ccc(C2C=C(c3ccccc3)Nc3ncnn32)cc1 (configuration not stated)	SUMO HTRF inh 52 (no result: GRIN3A LBD mod, HGIII-sPLA2 inh)
O=C(O)c1ccc(C=NN=C2c3ccccc3-c3ccccc32)cc1	GRIN3A LBD mod 28 (no result: UBC13 polyUb, SUMO HTRF inh)
Nc1ccccc1N=c1ssnc1Cl	none (no result: UBC13 polyUb)
CCOC(=O)Cc1csc(NC(=O)c2sc3nc4cc(C)ccc4cc3c2N)n1	GRIN3A LBD mod 28
Cc1ccc(-c2csc3ncnc(N4CCc5ccccc5C4)c23)cc1	none
CCN(CC)CCCNC(=O)C1(N[C@@H](Cc2c[nH]c3ccccc23)C(=O)NCC(OC)OC)CCCCC1	none (no result: UBC13 polyUb, GRIN3A LBD mod, SUMO HTRF inh)
COc1ccc(Cl)cc1S(=O)(=O)N1CCN(C(=O)CSc2nc3ccccc3nc2N2CCCC2)CC1	none (no result: UBC13 polyUb, GRIN3A LBD mod, SUMO HTRF inh)
O=c1[nH]cc(N=Cc2cc(Cl)cc(Cl)c2O)c(=O)[nH]1	SUMO HTRF inh 56.7
CCN(CC)CCNC(=O)c1cc2c(=O)n(C)c3ccccc3c2n1C	UBC13 polyUb 48
C1CCCN(c2nc3nonc3nc2N2CCCCCC2)CC1	none
O=C(Nc1c(-c2ccc(C(F)(F)F)cc2)nc2ncccn12)c1ccccc1	none (no result: UBC13 polyUb, GRIN3A LBD mod, SUMO HTRF inh)
S=C(Nc1ccc(Br)cc1)OC1CCC12CCC(c1ccccc1)CC2 (configuration not stated)	none (no result: UBC13 polyUb, GRIN3A LBD mod, SUMO HTRF inh)
CCCCN1CC(COCc2ccccc2)Oc2cccc(Oc3ccc(F)cc3)c2S1(=O)=O (configuration not stated)	GRIN3A LBD mod 13 (no result: UBC13 polyUb, SUMO HTRF inh)
Nc1c(C(=O)N/N=C/c2cccnc2)oc2nc(-c3ccco3)cc(-c3ccco3)c12	SUMO HTRF inh 95
COc1ccc(C2CC(c3ccc(Br)cc3)=NN2C(=S)Nc2ccccc2)cc1 (configuration not stated)	GRIN3A LBD mod 11.3
O=C(Nc1ccc(F)cc1)c1cc2cc(Cl)ccc2[nH]1	none
Nc1c(C(=O)N2CCN(CCc3ccccc3)CC2)cnn1-c1ccccc1	none (no result: UBC13 polyUb, GRIN3A LBD mod, SUMO HTRF inh)
C/C(=N\NC(=O)C1(C)CC1(Br)Br)c1cccc(NC(=O)c2ccc(C)o2)c1 (configuration not stated)	GRIN3A LBD mod 11.1
Cc1ccc(-c2csc(NC(=O)CSc3nc4ccccc4[nH]3)n2)cc1	GRIN3A LBD mod 20 (no result: UBC13 polyUb)
S=c1[nH]nc(-c2cc(-c3ccccc3)n[nH]2)n1N=Cc1cccc(Oc2ccccc2)c1	none (no result: UBC13 polyUb, GRIN3A LBD mod, SUMO HTRF inh)
O=S(=O)(c1ccc(SCCOc2ccc(F)cc2)nc1)N1CCCC1	GRIN3A LBD mod 14.1 (no result: SUMO HTRF inh)
Cc1ccccc1NC1=NS(=O)(=O)c2ccccc21	none
